Source: PubChem
TDP1 cell CPT – qHTS for Inhibitors of human tyrosyl-DNA phosphodiesterase 1 (TDP1): qHTS in cells in presence of CPT; chicken DT40 Tdp1-/-;hTDP1 cells + 20 nM CPT, ATP luminescence, 48 h; Potency, µM (top dose mostly 46.2 µM), actives largely listed as inhibitors; 12% of 420,000 active; AID 686979, 2013; further: nearly all actives have a fitted effect of over 55% in size
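Cell growth measured by CellTiter-Glo luminescence after a minimum 48 h, 37 C compound exposure with 20 nM CPT in Tdp1-knockout DT40 cells stably expressing hTDP1, seeded 400/well; qHTS titration format.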
12-LOX inh – Primary qHTS assay for inhibitors of human arachidonate 12S-lipoxygenase (ALOX12): Round 2 | Potency, µM (series often up to 108 µM), most hits filed as inhibitors | AID 1671190, 2021 | Polyunsaturated fatty acid lipoxygenase ALOX12 (Homo sapiens), P18054 | 1.1% of 580,000 active | purified 12hLO, xylenol orange hydroperoxide absorbance
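Hydroperoxide product was detected by ferrous iron/xylenol orange as the 573 to 405 nm absorbance ratio. Arachidonic acid at 40 uM (final) was turned over for 30 min at room temperature by 150 nM human 12hLO, pH 7.0 Hepes buffer, after 15 min compound preincubation.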
IL1B secr inh – qHTS for Inhibitors of Inflammasome Signaling: IL-1-beta AlphaLISA Primary Screen | 4.7% of 360,000 active | activity change, % at 57.5 µM | THP-1 LPS/ATP IL-1B secretion, AlphaLISA, 16 h; active compounds read low | AID 743279, 2014; in the data active means activity change below about -50%; inconclusive means mostly about -30% to -49%
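THP-1 cells pretreated 1 hr with compounds (up to 57.5 uM final), then stimulated with LPS (250 ng/mL final) plus ATP (1.25 mM final); secreted IL-1B measured by AlphaLISA after 16 hr, decreased signal indicating inhibition.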
HT1080-NT tox – qHTS for induction of synthetic lethality in tumor cells producing 2HG: qHTS for the HT-1080-NT fibrosarcoma cell line; AID 686970, 2013; 1.6% of 360,000 active; Potency, µM (top dose mostly 46.1 µM), usual class: cytotoxic; HT-1080-NT fibrosarcoma viability, CellTiter-Glo ATP luminescence, 48 h;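 further: NT is the 2HG producing partner of a matched IDH1 knockdown line; nearly all actives have a fitted effect of over 55% in size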
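A 48-hour cytotoxicity screen used HT-1080-NT cells plated 2 hours before compound delivery. ATP-based CellTiter-Glo luminescence measured viability, normalized to DMSO and no-cell controls.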
TDP1 cell noCPT – qHTS for Inhibitors of human tyrosyl-DNA phosphodiesterase 1 (TDP1): qHTS in cells in absence of CPT | DT40 Tdp1-/- hTDP1 cells, no CPT, ATP luminescence, 48 h | 15% of 420,000 active | AID 686978, 2013 | Potency, µM (titrated, usually from 46.2 µM), usual class: inhibitors; further: nearly all actives have a fitted effect of over 55% in size
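Luminescent ATP content (CellTiter-Glo) served as the growth readout. Knockout chicken DT40 cells expressing human TDP1 were exposed to compounds without camptothecin for a minimum 48 hr at 37 °C.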
HT1080 IDH1KD tx – qHTS for induction of synthetic lethality in tumor cells producing 2HG: qHTS for the HT-1080-IDH1KD cell line | 2% of 360,000 active | HT-1080 IDH1 knockdown viability, ATP luminescence, 48 h | Potency, µM (highest dose often 46.1 µM), actives largely listed as cytotoxic | AID 686971, 2013
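After a 2 h attachment period, IDH1KD HT-1080 cells took pin-transferred compound for 48 h at 37 °C; ATP-based luminescence after 10 min room-temperature reagent incubation reported viability.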
A number is an active result; n = inactive; u = inconclusive; x = not tested or not shown. This is one part of a sample in which hits are shown more often than they occur. Unless noted, the call rests on the fitted dose curve; in most records, active means well fitted curve in the direction sought with a large enough effect; inconclusive means small, poorly fitted or top-dose-only effect, or another doubt; inactive means no such curve, though single readings can be large; an effect the other way counts as inactive or inconclusive.

SMILES	TDP1 cell CPT	12-LOX inh	IL1B secr inh	HT1080-NT tox	TDP1 cell noCPT	HT1080 IDH1KD tx
CC(C)Nc1nc(NCCOc2ccccc2Cl)c2sc(-c3ccccc3)cc2n1	6.51µM	u	-103.5	u	6.51µM	u
O=C(NC1CCN(Cc2ccccc2)CC1)c1cccc(C(F)(F)F)c1	x	n	x	x	x	x
C=CCn1c(CCCNC(=O)c2ccccc2OC)nc2ccccc21	u	x	n	n	u	n
COCc1nc2ccccc2n1Cc1c(F)cccc1Cl	18µM	n	n	n	13µM	n
CCOc1cccc(CC(=O)N2CCc3c([nH]c4ccccc34)C2c2ccc(Cl)cc2)c1OCC (stereo unspecified)	10µM	n	x	x	15µM	x
CC(=O)ON=C1C(c2c(O)[nH]c3cc(Br)ccc23)=Nc2ccccc21	x	n	x	x	x	x
Cc1cccc(C)c1OCC(=O)Nc1cccc2cccnc12	x	n	x	x	x	x
Cc1cccc(NC(=S)Nc2ccc(Oc3ccccc3)cc2)n1	u	10µM	n	n	u	n
O=C(CCC[C@@H]1[C@H]2CCCN3CCC[C@@H](CN1C(=O)c1cccnc1)[C@@H]23)NCCCN1CCCC1=O	x	n	x	x	x	x
CN(C)/C=N/n1cnc2ccccc2c1=O	n	n	n	n	n	n
COc1cccc(C(=O)Nc2c(C(N)=O)oc3ccccc23)c1	u	n	n	n	16µM	n
CN(Cc1cccc(Cl)c1)Cc1cc(=O)n2c3c(sc2n1)CCCC3	x	n	x	x	x	x
CCN1CCN(CCCN(Cc2ccco2)C(=S)Nc2ccc(Cl)c(C)c2)CC1	n	n	n	n	u	n
O=C(NCc1ccco1)c1ccc2c(c1)N(Cc1ccc(Cl)cc1)C(=O)c1ccccc1S2(=O)=O	u	n	x	x	18.4µM	x
Cc1ccc(C(NC(=O)C2CCN(CCOc3ccc(Cl)cc3)CC2)c2ccccn2)cc1 (stereo unspecified)	u	u	-70	u	u	u
O=C(NCc1ccccc1)C1CCN(c2nc(-c3ccccc3)nc3c2CCC3)CC1	18µM	u	n	n	21µM	n
Cc1ccc(-c2noc(CSc3nnc(Cc4cccs4)n3-c3ccccc3)n2)cc1	20.6µM	n	n	n	20.6µM	n
COc1ccccc1CNC(=O)CCc1ccccc1	u	n	n	n	18.4µM	n
COc1ccc(C(=O)N/N=c2\oc3ccccc3cc2C(=O)NCc2ccccc2)cc1	16µM	n	n	n	15µM	n
CCCCNC(=O)c1nc(C2CCN(S(=O)(=O)c3ccccc3C(F)(F)F)CC2)oc1-c1cccc(C(F)(F)F)c1	n	n	n	u	n	n
N=c1n(CCN2CCCCC2)c2ccccc2n1CC(=O)c1cccs1	18.4µM	n	-76.4	u	20.6µM	u
COc1ccc(C(=O)Nc2ccc([C@H]3OCC(=O)N(Cc4nccn4C)[C@@H]3CO)cc2)cc1	x	n	x	x	x	x
Cc1[nH]c2ccccc2c1N=Nc1c(C)n(C)n(-c2ccccc2)c1=O	20.6µM	u	n	n	u	n
CCN(CC)Cc1cccc(NS(=O)(=O)NCc2ccccc2)c1	x	n	x	x	x	x
Cc1cccc(C)c1NC(=O)C(c1ccncc1)n1c(=O)c(-c2cc3ccccc3[nH]2)nc2ccccc21 (stereo unspecified)	11.6µM	u	n	20.6µM	20.6µM	18.4µM
